Screening data as filed in PubChem.
Only some compounds are listed: those with a hit (about 3.5% of all), similar ones and a draw of the others.
mHTT CaM bind = mHTT-calmodulin interaction abrogation | P42858 | AlphaScreen His-mHTT/GST-CaM binding, luminescence | inhibition, % at 15 µM | actives 3.6% (n = 190,000) | AID 1671202;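 note: 0% = both proteins with DMSO and 100% = one protein alone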
Pf apPOL block = Pf-apPOL DNA polymerase inhibition; Recombinant Pf-apPOL, molecular beacon fluorescence, 1.5 h; inhibition, % at 10 µM; actives 0.25% (n = 210,000); AID 1794808
Numbers without * were called inactive; nt = not tested or not shown. Cut-off read from the data, not from the text of the source: active = inhibition above about 50%; inactive = the rest.

SMILES | mHTT CaM bind | Pf apPOL block
COc1cc(C2=N/C(=C\c3cccc(C(F)(F)F)c3)C(=O)O2)cc(OC)c1OC | 1 | 0
O=[N+]([O-])c1ccc(-c2csc(NN=C3Cc4ccccc4C3)n2)cc1 | nt | 0
CCC1=NN(C(=O)Cc2ccc(OC)cc2)C(O)(C(F)(F)F)C1 (stereo unspecified) | -9 | 2
O=C(CCN1CCOCC1)Nc1ccc(OC(F)(F)F)cc1 | -3 | -4
CCC(C)NC(=O)c1nc(-c2oc3c(C)cccc3c2C)no1 (stereo unspecified) | -10 | 3
Cc1ccc(C2=NC3(CCN(CC(=O)Nc4ccc(F)cc4)CC3)NC2=O)cc1 | 2 | 3
O=C1/C(=C/c2ccc([N+](=O)[O-])cc2)C=C(c2ccccc2)N1c1ccccc1O | 24 | 8
COc1ccc(NC(=O)c2cnn3c2NC(c2cccs2)CC3C(F)(F)F)cc1OC (stereo unspecified) | 29 | 0
COc1cccc(CNc2ccc(F)c(Cl)c2)c1OC | 26 | 5
COc1ccc(-c2nc(-c3ccc(F)cc3)c[n+]3ccc4cc(OC)c(OC)cc4c23)cc1OC | 78* | nt
Cc1cc(/C=C2/SC(=O)N(CCOc3ccc(F)cc3)C2=O)c(C)n1-c1cccnc1 | 20 | 4
O=C(CN1C(=O)C2C3c4ccccc4C(c4ccccc43)C2C1=O)Nc1cccc(Cl)c1 (stereo unspecified) | 100* | 0
CC(C)Cn1c(=O)c2c(ncn2Cc2ccc(F)cc2)n(-c2ccccc2)c1=O | 7 | 2
COc1cccc(C2CC(=O)C3=C(C2)Nc2ccccc2NC3c2ccc(C(F)(F)F)cc2)c1 (stereo unspecified) | 53* | -13
CC1C(=O)N(Cc2cn(Cc3ccco3)nn2)CCS(=O)(=O)N1Cc1ccc(-c2ccc(F)cc2Cl)cc1 (stereo unspecified) | 81* | 4
O=C(Nc1ccc(Cl)cc1Cl)c1cccnc1SCCS(=O)(=O)c1ccc(C(F)(F)F)cn1 | nt | 1
CCCC(=O)NC(c1ccc(F)cc1)c1ccc2cccnc2c1O (stereo unspecified) | 100* | 2
CCC(=O)NC(c1ccc(N(C)C)cc1)c1ccc2cccnc2c1O (stereo unspecified) | 100* | 3
COc1ccc2nc(NC(=O)/C=C/c3cccc(I)c3)sc2c1 | 19 | -4
O=C(Nc1cccc(Cl)c1)c1nn2c(c1Cl)NC(c1cccs1)CC2C(F)(F)F (stereo unspecified) | 17 | -4
Cc1cccc(NC(=O)COc2cccc(C)c2)c1 | -32 | 4
N#CC1=C(S)NC(O)(c2ccccc2)C([n+]2cccc3cc(Cl)ccc32)C1c1cccnc1 (stereo unspecified) | 59* | -4
O=C(O)CCC(=O)Nc1nc2n(n1)C(c1ccccc1)C=C(c1ccc(Cl)cc1)N2 (stereo unspecified) | 31 | 2
COc1ccc(N(CC(=O)Nc2ccc(OCc3ccccc3)cc2)S(C)(=O)=O)cc1OC | 26 | -9
Cc1ccc2nc3c(c(C(=O)NC4CC4)c2c1)CCCC3 | 15 | -3
SMILES | mHTT CaM bind | Pf apPOL block
CC(=O)N1CCN(C(=O)c2cncc(-c3ccccc3Cl)c2)CC1 | -2 | -6
O=C1Nc2ccc(F)cc2/C1=C/c1ccc(F)cc1 | 17 | 0
COc1ccc(CNC2=NCCNC23CCCCC3)cc1 | -6 | -2
CC(C)(C)OC(=O)Cn1c2ccccc2c2cc(N)ccc21 | 73* | -4
O=C(c1ccc(F)cc1)N1CCC(CCOc2ccccc2F)CC1 | 4 | -3
Cc1cccc(NC(=O)CSc2nnnn2-c2ccccc2F)c1C | 2 | -20
O=C(c1c[nH]c2ccccc12)N1CC2CC1CC2NS(=O)(=O)c1ccccc1 (stereo unspecified) | 6 | 1
CC(C)(C)c1cc(C2=C(N3CCOCC3)C(=O)c3ccccc3C2=O)cc(C(C)(C)C)c1O | 86* | -2
CC1=C(C(=O)Nc2cccc(C(F)(F)F)c2)C(c2ccccn2)C2=C(CC(C)(C)CC2=O)N1 (stereo unspecified) | -2 | -9
Cc1ccc2c(Nc3ccccc3F)c(-c3nc(C)no3)cnc2n1 | 0 | -4
O=C(Cn1c2c(c3ccccc31)CCC2)Nc1cc(F)ccc1F | 76* | -2
CC1=C(C(=O)Nc2ccccn2)C(c2ccccc2)C2=C(CCCC2=O)N1 (stereo unspecified) | -1 | 52*
Oc1cc(O)c2ncccc2c1 | 100* | 1
Cc1ccccc1C(=O)N1CCC(c2nc3ccncc3n2CC(C)C)C1 (stereo unspecified) | -2 | -8
Cc1cc(C)c(C)c(S(=O)(=O)N2CCC(c3c[nH]c4c(C)cccc34)CC2)c1C | 50* | -5
NC(=O)c1ccc(-c2ccc(N3C(c4ccsc4)=Cc4ccc(F)cc4C3CC(=O)c3ccco3)cc2)cc1 (stereo unspecified) | 58* | -2
CN(C)CCNC(=O)c1ccc(-c2ccnc(N3CCCC3)n2)cc1 | 0 | -12
COc1ccc(/C=C2\N=C(c3ccc(OC)c([N+](=O)[O-])c3)OC2=O)cc1 | 5 | 5
O=C(NC1CC1)C1CCN(S(=O)(=O)c2ccc3[nH]c4c(c3c2)CCCCC4)CC1 | 24 | -4
CCN(C(=O)Cc1c(C(=O)O)n(CC)c2ccccc12)c1cc(OC)ccc1OC | 4 | -1
CC[C@H]1C(c2cccc(C)c2)=NN(c2ccccc2)[C@@H]1CO | -9 | -8
O=C1N=c2ccc(Br)cc2=C1c1sc(=O)n(-c2ccccc2)c1O | 8 | -6
